Screening data (PubChem)
Rows were chosen to be rich in hits. Some 2.7% of all compounds tested hit in one or more screens of this group.
CHT allo act: human CHT allosteric activation; 310,000 tested, 0.49% active; Q9GZV3; B-score at 10 µM; AID 488977; CHT-expressing cells, membrane potential dye, choline EC20; hits give high values; LV-AA mutant CHT in HEK293 cells;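 active = initial fluorescence not abnormally high and integrated response B-score, plate-corrected, over 3 SD above library mean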
IDE act: activators of human insulin-degrading enzyme in cells | HEK cells, FAbeta-B cleavage, fluorescence polarization; 0% vehicle, 100% cell-free pure enzyme wells | activation, % at 5.96 µM | 340,000 tested, 0.073% active | AID 493087;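 active = activation above the mean of all tested compounds plus 3 SD, set per screening campaign, cut at about 17% in these data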
TMEM16A inh: blocks the mouse calcium-activated chloride channel TMEM16A; 310,000 tested, 1.2% active; normalized B-score (activity score, 25-100; higher = stronger inhibition) at 10 µM; Q8BHY3; HEK293 TMEM16A/YFP iodide influx fluorescence, ionomycin;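 active = ratio plate-corrected score three or more library SD toward inhibition, starting fluorescence score within five deviations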;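 also: score derived from kinetic fluorescence span divided by baseline fluorescence per well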
IDE inh: inhibitors of human insulin-degrading enzyme in cells. P14735. HEK cells, FAbetaB cleavage, fluorescence polarization. inhibition, % at 5.59 µM. 320,000 tested, 0.41% active. AID 434962;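 active = percent inhibition above the average of all tested compounds plus 3 SD, set per screening campaign, cut at about 16% in these data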;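 also: IDE supplied by intact live HEK cells; FP after avidin binding of uncleaved biotin substrate so inhibition keeps polarization high; 0% = DMSO wells and 100% = 60 µM reference IDE inhibitor Ii1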
CHT inh: human CHT choline transport inhibition; Q9GZV3; CHT-expressing cells, membrane potential dye, choline response; hits give low values; B-score at 10 µM; 310,000 tested, 0.86% active; AID 488975;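 active = B-score over 3 SD under the library average, and starting fluorescence ratio not unusually high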;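 also: choline stimulus applied at its EC90 after an EC20 pre-addition; B-score computed on integrated fluorescence ratio after choline addition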
TMEM16A act: mouse TMEM16A channel activation, primary screen; Q8BHY3; HEK293 TMEM16A/YFP-H148Q/I152L, iodide quench fluorescence; hits give low values; B-score at 10 µM; 340,000 tested, 0.3% active;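 active = fluorescence-ratio B-score plate-corrected deviation score at least 3 library SD below zero, with starting fluorescence score within 5 deviations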;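 also: channel opened by trigger with iodide after compound preincubation; score built on the fluorescence ratio of max minus min over baseline; more negative score means more quench and so TMEM16A activation or potentiation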
* hit, by the source's call; i = inactive; · = not tested or not shown.

SMILES	CHT allo act	IDE act	TMEM16A inh	IDE inh	CHT inh	TMEM16A act
CCOC(=O)/C(=N/Nc1ccc(Br)cc1)N1CC(C)OC(C)C1 (configuration not stated)	·	6	·	·	·	i
COc1ccc(CN(C)C(=O)Cn2cnc3c(OCc4ccccc4)ncnc32)cc1OC	·	2	·	1	·	i
CCOC(=O)C1(CCc2ccccc2)CCN(Cc2cccc3nccnc23)CC1	i	3	i	-10	-12*	i
Cn1cncc1C#Cc1ccc2cc(CCO)oc(=O)c2c1	·	-1	·	-2	·	i
Cc1cccn2c(=O)c(C=O)c(N3CC(C)OC(C)C3)nc12 (configuration not stated)	i	-5	i	3	i	i
Fc1ccccc1C1c2cccn2CCN1C(=S)Nc1ccc(Br)cc1 (configuration not stated)	i	4	i	-2	i	-4.6*
CSC1=NSC2=NC(=O)/C(=C\c3cccs3)C(=N)N12	i	2	100*	2	i	i
COc1ccc(S(=O)(=O)N2CCCCCC2)cc1C(=O)N(C)CC(=O)Nc1ccccc1C(F)(F)F	·	3	·	-1	·	i
Cc1ccc(NC(=O)c2nc3nccc(C)n3n2)cc1S(=O)(=O)N1CCCCC1	·	0	·	0	·	i
COc1ccc(C2NC(c3ccc(OC)cc3OC)C(C)C(=O)C2C)c(OC)c1 (configuration not stated)	i	0	i	2	i	-5.9*
CC(C)c1ccc(C(=O)OCC(=O)c2c(N)n(C)c(=O)n(C)c2=O)cc1	·	2	·	7	·	i
O=C(NCCCN1CCOCC1)C1CCN(S(=O)(=O)c2cccc(C(F)(F)F)c2)CC1	·	0	·	6	·	i
O=C(CS)Nc1ccc2ccccc2c1	i	-13	i	17*	i	i
O=c1c(/C=N\NS(=O)(=O)c2ccccc2)coc2ccc(Cl)cc12	i	2	100*	-2	i	i
Cc1cccc(NC(=O)c2nc[nH]c2C(=O)N2CCN(c3ccccc3)CC2)c1	·	9	·	3	·	i
O=C(Nc1ccc(OCC(F)(F)C(F)F)c(C(F)(F)F)c1)c1ccc(Cl)cc1	i	0	100*	11	i	i
COc1cccc(C(=O)NCCS(=O)(=O)N(C)Cc2ccccc2)c1	i	-4	i	8	i	i
O=C(COc1ccc(-c2nnco2)cc1)Nc1cc([N+](=O)[O-])ccc1F	·	1	·	-5	·	i
CCOc1cc(/C=N/NC(=O)c2cc(C)[nH]n2)ccc1OC(=O)c1ccc([N+](=O)[O-])cc1	i	·	100*	3	i	·
Cc1ccc(S(=O)(=O)Nc2ccc3c(c2)n(C)c(=O)n3C)c(C)c1	i	10	i	5	i	i
CCN(CC)C1=CC2=CC(=C(C#N)C#N)CCC2CC1 (configuration not stated)	i	44*	i	-20	i	i
COc1cc2oc3ccccc3c2cc1N(CC(=O)N1CCCCC1)S(=O)(=O)c1ccc(C)cc1	i	1	i	2	i	-29*
CCCC(c1nnnn1Cc1cccs1)N1CCN(c2nc3ccccc3s2)CC1 (configuration not stated)	i	4	i	2	i	-13*
Cc1ccc(C)c(CSc2nnc(CCN)o2)c1	i	3	i	7	i	i
CCOC(=O)/C=C/S(=O)(=O)c1ccc(NC(C)=O)cc1	i	2	i	-4	-5.5*	i
SMILES	CHT allo act	IDE act	TMEM16A inh	IDE inh	CHT inh	TMEM16A act
Cc1oc(-c2ccccc2)nc1CS(=O)CC(=O)NC1CCCC1 (configuration not stated)	i	3	i	1	i	i
CCOC(=O)CN(C(=O)COC(=O)C1=NNC(=O)CC1)c1ccc(F)cc1	·	2	·	6	·	i
Cc1cc(C)cc(OCCCCn2cncn2)c1	i	2	i	3	i	i
COc1cc(/C=C2/C(=N)N3C(=NC2=O)SN=C3S(C)(=O)=O)ccc1OC(=O)c1ccco1	i	-13	i	6	i	i
Cc1sc2nc(CSc3ccccc3)nc(N3CCC(C(N)=O)CC3)c2c1C	i	2	i	2	i	i
CCOC(=O)c1c(CN2CCCCC2)n(C)c2cc(Br)c(O)c(CN(C)C)c12	11*	7	i	1	i	i
O=c1[nH]ncn2cccc12	i	-1	100*	10	i	i
Cc1ccc(CNC(=O)CCC(=O)Nc2nnc(C)s2)cc1	i	3	i	-2	i	i
COc1ccccc1CNC(=O)C(=O)NCCC1CCCCN1S(=O)(=O)c1ccc(C)cc1 (configuration not stated)	i	1	i	8	i	i
COc1ccc(-n2nc(C(=O)NCC(=O)Nc3cccc(Cl)c3)c3ccccc3c2=O)cc1OC	i	3	25*	1	i	i
Cc1cc(N2CCN(c3ccccn3)CC2)n2nc(C)nc2n1	i	1	i	4	i	i
CC(C)OCCCn1c(SC(C)C(=O)NCC2CCCO2)nc2cc(Cl)ccc2c1=O (configuration not stated)	i	0	i	8	i	i
O=[N+]([O-])c1cc(C(F)(F)F)ccc1NCCNC(=S)Nc1ccc(Cl)cc1	i	6	100*	-1	i	i
Cc1ccccc1CN(C)C(C)C(=O)NCc1ccccc1 (configuration not stated)	i	0	i	·	i	i
N#Cc1ccc(OCC(O)CN2CCN(c3ncc(C(F)(F)F)cc3Cl)CC2)cc1 (configuration not stated)	i	-8	25*	8	i	i
COc1ccc(-c2cc(C(F)(F)F)nc(SCC(=O)Nc3cc(C)on3)n2)cc1OC	i	2	i	-2	i	i
Cc1ccc(N(CC(=O)N/N=C/c2cc(C)n(-c3ccccc3C)c2C)S(C)(=O)=O)cc1	i	2	i	3	-7*	i
Oc1ccccc1N1CCN(CC(O)COC2CCCc3ccccc32)CC1 (configuration not stated)	i	5	i	2	i	i
COc1ccc(/C=C(\NC(=O)c2ccc(C)cc2)C(=O)Nc2ccc(C(=O)O)cc2)cc1	i	-2	i	3	i	i
